# Source: PubChem BioAssay (NCATS)
# “And” between values parts separate entries of the source, which are not always exact repeats. Equal values may be shown once. Records with an inconclusive call do not appear. Values without a mark were called inactive. The source made the active and inactive calls. Calls come from the whole dose curve; as a rule, active = well fitted inhibition curve with a large enough effect; inconclusive = small, poorly fitted or top-dose-only effect; inactive = no such curve, though single readings can be large or run the other way.
# Assay: qHTS to identify inhibitors of the type 1 interferon - major histocompatibility complex class I in skeletal muscle: primary screen against the NCATS Mechanism Interrogation Plate v5.0 (MIPE) Libary (AID 1347411); note: nearly all actives have a fitted effect of over 65% in size;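 for activity change, negative = inhibition: plate controls were vehicle for no effect and reference inhibitor for full effect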
# Details: iHSKM cells + IFN-b, HiBiT-tagged MHC-I luminescence, 24 h; series mostly up to 45.8 µM; activity change, negative = inhibition: at the top concentration
# How it was run: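 Seed engineered human myoblasts (HLA-B HiBit) in medium without dexamethasone containing 4 ng/ml IFN-beta; after 1 hr add compound titrations (top 46 uM final). Incubate 24 hrs at 37 C, lyse 10 min with HiBiT reagent, read luminescence.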
# Potency is the fitted concentration of half-maximal effect.
SMILES,Potency,"activity change, negative = inhibition"
Cc1ncc(-c2ccnc(Nc3ccc(S(C)(=O)=O)cc3)n2)n1C(C)C,1.17 µM (active),
COc1ccc(Nc2nccc(NCCO)n2)cc1,,-28.7%
O=C(Nc1cccc(Nc2ncc(Br)c(NCCc3cnc[nH]3)n2)c1)N1CCCC1,5.87 µM (active),
COC[C@H](NC(=O)c1cnc(C)s1)C(=O)N[C@@H](COC)C(=O)N[C@@H](Cc1ccccc1)C(=O)[C@@]1(C)CO1,0.0523 µM (active),
Cc1cc(O)c2c(c1)C(=O)c1cccc(O)c1C2=O,,7.07%
COc1cccc2c1C(=O)c1c(O)c3c(c(O)c1C2=O)C[C@@](O)(C(=O)CO)C[C@@H]3O[C@H]1C[C@H](N)[C@H](OC2CCCCO2)[C@H](C)O1 (some centres not stated),2.62 µM (active) and 2.34 µM (active),
Cc1cnc(Nc2ccc(CN3CCOCC3)cc2)nc1Nc1cccc(S(=O)(=O)NC(C)(C)C)c1,2.94 µM (active),
Cn1cc(C[C@@H](N)C(=O)O)c2ccccc21,,-7.72% [at 8.44 µM]
C[C@H]1[C@@H](OC(=O)CCC(=O)O)O[C@@H]2O[C@@]3(C)CC[C@@H]4[C@H](C)CC[C@@H]1[C@@]24OO3,,4.1%
CC(=O)NC(CS)C(=O)O (configuration not stated),,6.83%
CN(CC(=O)N(Cc1ccc(C2CCCCC2)cc1)c1ccc(C(=O)O)c(O)c1)S(=O)(=O)c1c(F)c(F)c(F)c(F)c1F,,6.76%
CC(=O)SCC(Cc1ccccc1)C(=O)NCC(=O)OCc1ccccc1 (configuration not stated),,38.4%
CC(C)Oc1ccc(C(=O)N[C@H](CNC(=O)CN(C)C)Cc2ccc(-c3cn4cccc([C@H](C)O)c4n3)cc2)cc1Cl,,14.9%
O=C(c1ccc(F)cc1)N1CCC[C@H](c2nc(-c3ccc(F)cc3)no2)C1,,-25.3%
Cc1ccc(O)c(C(CCN(C(C)C)C(C)C)c2ccccc2)c1 (configuration not stated),,-7.44%
CCOC(=O)[C@@H](N)Cc1ccc(-c2cc(O[C@H](c3ccc(Cl)cc3-n3ccc(C)n3)C(F)(F)F)nc(N)n2)cc1,9.3 µM (active),

SMILES,Potency,"activity change, negative = inhibition"
C[C@@H]1CC[C@@]2(OC1)OC1CC3C4CC=C5CC(O)CCC5(C)C4CCC3(C)C1[C@@H]2C (some centres not stated),,8.36%
COc1ccc([C@@H]2CNC(=O)C2)cc1OC1CCCC1,,3.94%
COc1cccc2c1C(=O)c1c(O)c3c(c(O)c1C2=O)C[C@@](O)(C(=O)CO)C[C@@H]3O[C@H]1C[C@H](N)[C@@H](O)[C@H](C)O1,0.829 µM (active),
N=c1ccn2c(n1)O[C@H]1[C@@H](O)[C@@H](CO)O[C@H]12,,4.82%
FC(F)(F)c1ccc(Nc2nc3ccc(Oc4ccnc(-c5ncc(C(F)(F)F)[nH]5)c4)cc3[nH]2)cc1,,-17.9%
O=S(=O)(O)CCSSCCS(=O)(=O)O,,1.66%
C=CC(=O)N1CCc2ccc(-n3c(=O)ccc4cnc5ccc(-c6cnn(C)c6)cc5c43)cc21,0.806 µM (active),
Nc1nc(=O)n([C@H]2C[C@H](O)[C@@H](CO)O2)cc1F,,-13.1%
OC[C@H]1OC(O)C[C@@H](O)[C@H]1O (some centres not stated),,-5.13%
CCCCOc1ccc(C(=O)Nc2ccc(F)cc2F)cc1,,-25.6%
COc1cc2c(cc1OC)[C@@H]1C(=O)c3ccc4c(c3O[C@@H]1CO2)C=CC(C)(C)O4,,-24.1%
COc1ccc(S(=O)(=O)Nc2cccnc2Nc2ccc(O)cc2)cc1,,3.31%
N#Cc1c(C2CCNCC2)cc(-c2c(O)cccc2OCC2CC2)nc1N,8.29 µM (active),
COC(=O)[C@H](CCCN=C(N)N)NS(=O)(=O)c1ccc(C)cc1,,-1.75%
O=C(O)c1ccc(Nc2ncc3c(n2)-c2ccc(Cl)cc2C(c2c(F)cccc2F)=NC3)cc1,,-18.2%
CCCNS(=O)(=O)Nc1ncnc(OCCOc2ncc(Br)cn2)c1-c1ccc(Br)cc1,,-15%
